This note sets out measurements from PubChem BioAssay (NCI).

Test systems include NCI-H226 lung; NCI-H322M lung; NCI-H460 lung; HOP-92 NSCLC; A549/ATCC NSCLC; 786-0 renal; COLO 205 colon; DU-145 prostate; K-562 leukemia; MALME-3M melanoma; MDA-MB-231 breast; RXF 393 renal; SF-268 CNS; SF-295 CNS; SF-539 CNS; UACC-257 melanoma; M14 melanoma; HOP-62 NSCLC; NCI-H522 lung.
What all share (assay): NCI-60 one-dose screen, 48 h (100 = growth as untreated, 0 = no growth, -100 = all killed)
Common to all, as to conditions: 10 µM unless noted

Values joined by “and” are separate entries in the source; they are usually repeats but may differ in a detail not shown here. Equal entries are not always repeated. About 83,000 compounds went through this panel and 20% of them were active in at least one assay; those are over-represented in the sample as a whole.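 Values shown are percent growth following 48 h exposure of cells in 96-well plates to a single concentration of compound; below 10 was considered active.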 Unmarked numbers belong to inactive results. Active and inactive are the calls of the source.

Take `CSc1cc(/C=C(\C)[C@@H]2C[C@@H]3O[C@]3(C)CCC[C@H](C)[C@H](O)[C@@H](C)C(=O)C(C)(C)[C@@H](O)CC(=O)O2)n(CCNC(=O)OC(C)(C)C)n1`: the growth was 82.7% in the experiment on NCI-H226 lung; 77.2% in the experiment with NCI-H322M lung; 29.6% in the experiment on NCI-H460 lung; 70.3% with HOP-92 NSCLC; 55.2% with A549/ATCC NSCLC; 66.6% in the experiment on 786-0 renal. Also, the growth in the experiment on COLO 205 colon is 30.5%; with DU-145 prostate, 58%; with K-562 leukemia it was 36.4%; with MALME-3M melanoma, 78.7%; with MDA-MB-231 breast, 63.8%; in the experiment with RXF 393 renal it was 63.6%. For the same molecule, the growth in the experiment with SF-268 CNS was 70.6%; with SF-295 CNS, 73.5%; in the experiment with SF-539 CNS, 54%; in the experiment on UACC-257 melanoma, 91.9%; in the experiment with M14 melanoma, 56.7%.

As for `C[C@@]12CCCc3coc(c31)C(=O)c1cc3c(cc12)C(=O)C1=C(NCCS1(=O)=O)C3=O`, the growth in the experiment on NCI-H226 lung is 7.87% (active); with NCI-H322M lung, -6.28% (active); with HOP-62 NSCLC, -9.65% (active); with NCI-H460 lung it was 0.0882% (active); with HOP-92 NSCLC, -30.6% (active); in the experiment with NCI-H522 lung, -55.6% (active). Besides, the growth is -10.7% (active) in the experiment with A549/ATCC NSCLC; 6.38% (active) in the experiment with 786-0 renal; -78.1% (active) in the experiment on COLO 205 colon; -91.8% (active) with DU-145 prostate; -38.6% (active) in the experiment with K-562 leukemia; -98.2% (active) with MALME-3M melanoma. Further, the growth is -23.7% (active) in the experiment with MDA-MB-231 breast; 6.73% (active) with RXF 393 renal; -1.36% (active) with SF-268 CNS; 2.57% (active) in the experiment with SF-295 CNS; -63.4% (active) with SF-539 CNS; -94.2% (active) in the experiment with UACC-257 melanoma. Moreover, the growth in the experiment on M14 melanoma is -80.9% (active).

As for `COc1cc(/C=C\[N+](=O)[O-])ccc1OCc1ccccc1`, the growth in the experiment with NCI-H226 lung is 105%; with NCI-H322M lung, 94.5%; in the experiment with HOP-62 NSCLC, 30.7%; in the experiment with NCI-H460 lung it was 62.4%; in the experiment on HOP-92 NSCLC, 66.3%; in the experiment with NCI-H522 lung it was 73.5%. For the same molecule, the growth with A549/ATCC NSCLC is 64.7%; in the experiment with 786-0 renal it was -17.4% (active); in the experiment with COLO 205 colon it was 32.7%; in the experiment with DU-145 prostate, 44.3%; with K-562 leukemia it was 0.133% (active); in the experiment on MALME-3M melanoma it was 77.9%. Further, the growth was 12.5% with MDA-MB-231 breast; -86.1% (active) with RXF 393 renal; 19.4% with SF-268 CNS; 48.7% with SF-295 CNS; 30.8% with SF-539 CNS; 61.8% with UACC-257 melanoma. Further, in the experiment with M14 melanoma, the growth is 15.5%.

For the molecule `CCCCCCCCCCCCCCCCCCn1cc[n+](C)c1`, the growth in the experiment on NCI-H226 lung was -54% (active) and -61.7% (active); with NCI-H322M lung, 5.3% (active) and 6.16% (active); in the experiment on HOP-62 NSCLC, -58.6% (active) and -74.1% (active); in the experiment with NCI-H460 lung, -62.9% (active) and -51.3% (active); in the experiment with HOP-92 NSCLC, -51.3% (active) and -66.2% (active); with NCI-H522 lung, -74.9% (active) and -74.3% (active). Further, the growth in the experiment with A549/ATCC NSCLC is -15.2% (active) and -47.2% (active); with 786-0 renal, -74.9% (active) and -81.7% (active); in the experiment on COLO 205 colon, 1.82% (active) and -47.3% (active); in the experiment on DU-145 prostate it was -54% (active) and -62.3% (active); in the experiment with K-562 leukemia it was 28.3% and 17.9%; with MALME-3M melanoma, -33.7% (active) and -30.7% (active). Besides, the growth with MDA-MB-231 breast was -66.2% (active) and -80.2% (active); in the experiment on RXF 393 renal, -28.3% (active) and -62.1% (active); in the experiment with SF-268 CNS it was -45.4% (active) and -45.3% (active); in the experiment on SF-295 CNS it was -10.4% (active) and -21.5% (active); with SF-539 CNS, -85.2% (active) and -82.9% (active); in the experiment on UACC-257 melanoma it was -38% (active) and -47.9% (active). In the experiment with M14 melanoma, the growth was -62.4% (active) and -49.9% (active).

As for `O=C(O)c1ccc(=O)[nH]c1`, the growth was 96.3% and 89.5% in the experiment with NCI-H226 lung; 108% and 105% in the experiment with NCI-H322M lung; 98.8% and 85.9% in the experiment on HOP-62 NSCLC; 111% and 104% with NCI-H460 lung; 100% in the experiment on HOP-92 NSCLC; 87.7% in the experiment with A549/ATCC NSCLC. In addition, the growth with 786-0 renal was 96.7% and 99.6%; with COLO 205 colon it was 98.3% and 98.9%; in the experiment with DU-145 prostate it was 114% and 111%; in the experiment with K-562 leukemia, 102% and 89.2%; in the experiment with MALME-3M melanoma, 109% and 104%; with MDA-MB-231 breast, 102% and 104%. Further, the growth in the experiment with SF-268 CNS was 101% and 104%; with SF-295 CNS it was 113% and 96.2%; with SF-539 CNS, 89.5% and 98.2%; with M14 melanoma, 102% and 95.8%.

In the case of `CC1(C)N(Nc2ccccc2)C(=O)C2CCCN21` (centres undefined), the growth with NCI-H226 lung was 84.6%; in the experiment on NCI-H322M lung it was 87.4%; in the experiment with NCI-H460 lung, 99.8%; in the experiment with HOP-92 NSCLC, 52.7%; in the experiment on A549/ATCC NSCLC it was 79.4%; in the experiment on 786-0 renal, 33.4%. Further, the growth with COLO 205 colon is 104%; with DU-145 prostate, 16.8%; with K-562 leukemia, 8.29% (active); with MALME-3M melanoma, 84.2%; in the experiment on MDA-MB-231 breast it was 89.6%; with RXF 393 renal it was 116%. The growth is 39.5% in the experiment on SF-268 CNS; 84.5% in the experiment with SF-295 CNS; 89.3% in the experiment with SF-539 CNS; 89.2% with UACC-257 melanoma; 10% (active) in the experiment on M14 melanoma.

For the molecule `COCC1OC2OC3C(COC)OC(OC4C(COC)OC(OC5C(COC)OC(OC6C(COC)OC(OC7C(COC)OC(OC8C(COC)OC(OC1C(O)C2O)C(O)C8O)C(O)C7O)C(O)C6O)C(O)C5O)C(O)C4O)C(O)C3O` (centres undefined) (tested in a mixture with another compound), the growth in the experiment with NCI-H226 lung was 102%; with NCI-H322M lung, 134%; in the experiment with NCI-H460 lung, 109%; in the experiment with NCI-H522 lung it was 109%; in the experiment on A549/ATCC NSCLC, 109%; in the experiment with 786-0 renal, 139%. In addition, the growth with COLO 205 colon was 127%; in the experiment on DU-145 prostate, 113%; in the experiment with K-562 leukemia, 99.5%; in the experiment on MALME-3M melanoma, 127%; in the experiment with MDA-MB-231 breast, 115%; in the experiment on RXF 393 renal it was 129%. Moreover, the growth in the experiment with SF-268 CNS was 105%; in the experiment on SF-295 CNS, 111%; in the experiment on SF-539 CNS, 111%; with UACC-257 melanoma, 117%; in the experiment on M14 melanoma, 105%.
